The text below walks through data of PubChem BioAssay (Tox21).

The nature of assay [1]: qHTS assay to identify aromatase inhibitors - cell viability counter screen (AID 743084;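 further: cells stimulated with testosterone during compound exposure; nearly all actives have a fitted effect of over 55% in size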; further: potency means the concentration at half of the fitted maximal effect). (In general: In qHTS, concentration-response curves come from the screen itself.)
Assay [2] has as its target Aryl hydrocarbon receptor (Homo sapiens) (UniProt P35869). The assay is described as follows: qHTS assay to identify small molecule that activate the aryl hydrocarbon receptor (AhR) signaling pathway (AID 743085). Further: nearly all actives have a fitted effect of over 15% in size. Further: potency means the concentration at half of the fitted maximal effect.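 On activation: HG2L7.5c1 human HepG2 liver cells with stably integrated DRE-driven firefly reporter; series mostly up to about 70 µM.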 The procedure, abridged:
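Compounds were tested in HepG2 hepatocellular carcinoma cells harbouring a stably integrated luciferase gene under control of 20 DREs. Increased reporter signal after 24 h treatment at 37C was taken as AhR activation.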

For assay [3], the target named is Peroxisome proliferator-activated receptor gamma (Homo sapiens) (UniProt P37231). Put plainly: qHTS assay to identify small molecule agonists of the peroxisome proliferator-activated receptor gamma (PPARg) signaling pathway (AID 743094; active means well fitted activation curve with a large enough effect in the signal ratio in the repeat runs, not every such curve was filed as active; the % refers to the signal ratio). An outline of the steps:
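Agonist activity was taken from a beta-lactamase reporter (FRET substrate, 1 h at room temperature) in HEK293H cells carrying a PPARg UAS-bla construct. Compounds in DMSO were incubated 17 h at 37C after a 5 h cell pre-incubation.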

A short description of assay [4]: qHTS assay to identify small molecule antagonists of the peroxisome proliferator-activated receptor gamma (PPARg) signaling pathway - cell viability counter screen (AID 743194). Further: nearly all actives have a fitted effect of over 55% in size. Further: potency means the concentration at half of the fitted maximal effect. The following applies: Potency: co-treated with 50 nM rosiglitazone. The procedure, abridged:
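Cytotoxicity counter screen in PPARg-bla HEK293H cells, same wells as reporter assay. Compounds plus 50 nM rosiglitazone (final) for 17 h at 37 C, then viability read by CellTiter-Glo luminescence.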

Assay [5] in a line: qHTS assay for small molecule agonists of the antioxidant response element (ARE) signaling pathway - cell viability counter screen (AID 743203; calls by dose curve; further: nearly all actives have a fitted effect of over 55% in size). The procedure, abridged:
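Viability counter screen: CellTiter-Glo luminescence, read after 30 min at room temperature, in ARE-bla HepG2 wells. Compound exposure lasted 16 h at 37C/5% CO2, following a 5 h pre-incubation of the cells after plating.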

Assay [6] can be described thus: qHTS assay for small molecule activators of the heat shock response signaling pathway - cell viability counter screen (AID 743209). Further: nearly all actives have a fitted effect of over 50% in size. The procedure, abridged: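 Cytotoxicity counter screen run in the same wells as the heat-shock bla reporter assay: HeLa HSE-bla cells, 5 h compound exposure at 37 C, viability read by CellTiter-Glo luminescence.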
The nature of assay [7]: qHTS assay for small molecule activators of the heat shock response signaling pathway (AID 743210; active means well fitted activation curve with a large enough effect in the signal ratio in the repeat runs, with a control signal flat, not every such curve was filed as active; the % refers to the signal ratio;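 further: HeLa cells with beta-lactamase reporter driven by heat shock elements; series mostly up to about 63 µM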). An outline of the steps: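 Following overnight attachment, HSE-bla HeLa cells received test compounds for 5 h at 37 C; beta-lactamase activity was then detected via FRET substrate fluorescence.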
The nature of assay [8]: qHTS assay to identify small molecule agonists of the peroxisome proliferator-activated receptor delta (PPARd) signaling pathway - cell viability counter screen (AID 743211). Further: nearly all actives have a fitted effect of over 55% in size. Further: potency means the concentration at half of the fitted maximal effect. An outline of the steps:
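Counter screen for cytotoxicity run in parallel with the PPARd reporter screen. Beta-lactamase reporter HEK293H cells exposed to compounds 17 h; ATP-based CellTiter-Glo luminescence quantified viability.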

In assay [9] the target is Peroxisome proliferator-activated receptor delta (Homo sapiens) (UniProt Q03181). Put plainly: qHTS assay to identify small molecule agonists of the peroxisome proliferator-activated receptor delta (PPARd) signaling pathway (AID 743212; calls by dose curve). The procedure, abridged:
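Tox21 library screened in GeneBLAzer PPARd UAS-bla HEK293H cells. After compound treatment at 37 C, a FRET-based beta-lactamase substrate was applied for 2 h and fluorescence recorded.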

Assay [10] can be described thus: qHTS assay to identify small molecule antagonists of the peroxisome proliferator-activated receptor delta (PPARd) signaling pathway - cell viability counter screen (AID 743213). Further: nearly all actives have a fitted effect of over 50% in size. Further: potency means the concentration at half of the fitted maximal effect. An outline of the steps: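 Luminescence from CellTiter-Glo, added after the bla read and incubated 30 min at room temperature, gives viability of HEK293H PPARd-bla cells exposed to compounds for 17 h at 37 C with 300 nM L165041.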

Assay [11] deals with Peroxisome proliferator-activated receptor delta (Homo sapiens) (UniProt Q03181). The assay is described as follows: qHTS assay to identify small molecule antagonists of the peroxisome proliferator-activated receptor delta (PPARd) signaling pathway (AID 743215; active means well fitted inhibition curve with a large enough effect in the signal ratio in the repeat runs, not every such curve was filed as active; the % refers to the signal ratio;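 further: cells stimulated with agonist L165041 at 300 nM final during compound exposure; series mostly up to about 62 µM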). The procedure, abridged:
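Agonist L165041 (300 nM final) added with compound to PPARd-bla HEK293H UAS-bla reporter cells; 17 h incubation at 37 C. Read-out: LiveBLAzer FRET substrate, 2 h at room temperature, fluorescence intensity.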

The nature of assay [12]: qHTS assay to identify small molecule agonists of the farnesoid-X-receptor (FXR) signaling pathway - cell viability counter screen (AID 743218). Further: nearly all actives have a fitted effect of over 45% in size. Further: potency means the concentration at half of the fitted maximal effect. The procedure, abridged:
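Viability counter screen in the same wells: CellTiter-Glo luminescence, 30 min room-temperature incubation, measured after the beta-lactamase read. Cells were GeneBLAzer FXR-UAS-bla HEK 293T, compound-treated 16 h at 37C.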

Assay [13] is described as follows: qHTS assay to identify small molecule antagonists of the farnesoid-X-receptor (FXR) signaling pathway - cell viability counter screen (AID 743221; active means well fitted cell-killing curve with a large enough effect in the repeat runs, not every such curve was filed as active; further: nearly all actives have a fitted effect of over 50% in size). An outline of the steps: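 Multiplexed counter screen: viability of FXR-bla HEK 293T cells under agonist stimulation by chenodeoxycholic acid (50 uM, final) and test compound for 16 h at 37 C, measured by CellTiter-Glo luminescence in the reporter wells.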

Assay [14] has as its target Vitamin D3 receptor (Homo sapiens) (UniProt P11473). The assay is described as follows: qHTS assay to identify small molecule agonists of the vitamin D receptor (VDR) signaling pathway (AID 743222; calls by dose curve). An outline of the steps: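 Agonist mode, beta-lactamase reporter: fluorescence from LiveBLAzer B/G FRET substrate (2 h, room temperature) read after 16 h compound treatment at 37 C of VDR-bla cells, which were pre-incubated 4 h after seeding.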

Assay [15] has the same target. Put plainly: qHTS assay to identify small molecule antagonists of the vitamin D receptor (VDR) signaling pathway (AID 743223; active means well fitted inhibition curve with a large enough effect in the signal ratio in the repeat runs, not every such curve was filed as active; the % refers to the signal ratio). The procedure, abridged: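 Cells carrying a VDR-driven beta-lactamase reporter (VDR-bla) were co-treated with compound and 3 nM final 1alpha,25-dihydroxyvitamin D3 for 16 h at 37C; reporter activity was measured as FRET substrate fluorescence after 2 h at room temperature.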

The nature of assay [16]: qHTS assay to identify small molecule that activate the aryl hydrocarbon receptor (AhR) signaling pathway - cell viability counter screen (AID 743086). Further: nearly all actives have a fitted effect of over 45% in size. Further: potency means the concentration at half of the fitted maximal effect. The procedure, abridged: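 HepG2-AhR-luc (HG2L7.5c1) cells, 4000/well, treated 24 h at 37 C with compound; viability measured as CellTiter-Fluor fluorescence after 30 min in the same wells as the luciferase read.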
For assay [17], the target named is Peroxisome proliferator-activated receptor gamma (Homo sapiens) (UniProt P37231). The assay is described as follows: qHTS assay to identify small molecule antagonists of the peroxisome proliferator-activated receptor gamma (PPARg) signaling pathway (AID 743191; calls by dose curve; further: series mostly up to about 63 µM; nearly all actives have a fitted effect of over 30% in size). The procedure, abridged:
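GeneBLAzer PPARg UAS-bla HEK293H cells, 5 h post-plating, exposed to compounds 17 h at 37C. LiveBLAzer B/G FRET substrate added for 1 h at room temperature; beta-lactamase reporter read by fluorescence intensity.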

For assay [18], the target named is Bile acid receptor (Homo sapiens) (UniProt Q96RI1). The assay is described as follows: qHTS assay to identify small molecule antagonists of the farnesoid-X-receptor (FXR) signaling pathway (AID 743217; active means well fitted inhibition curve with a large enough effect in the signal ratio in the repeat runs, not every such curve was filed as active; the % refers to the signal ratio; further: potency means the concentration at half of the fitted maximal effect). An outline of the steps: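 Antagonist mode: chenodeoxycholic acid at 50 uM final stimulates a UAS-driven beta-lactamase reporter in HEK 293T FXR-bla cells during 16 h, 37C compound exposure. Read-out is FRET substrate fluorescence after 2 h at room temperature.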

Assay [19] has the same target. The assay is described as follows: qHTS assay to identify small molecule agonists of the farnesoid-X-receptor (FXR) signaling pathway (AID 743220; active means well fitted activation curve with a large enough effect in the signal ratio in the repeat runs, not every such curve was filed as active; the % refers to the signal ratio). An outline of the steps: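 FXR-UAS-bla HEK 293T cells carrying a UAS-driven beta-lactamase reporter were plated for 5 h at 37C/5% CO2, then exposed to DMSO-dissolved Tox21 10K compounds for 16 h at 37C. A LiveBLAzer B/G FRET substrate was loaded for 2 h at room temperature before fluorescence reading.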

A short description of assay [20]: qHTS assay for small molecule agonists of the antioxidant response element (ARE) signaling pathway (AID 743202; active means well fitted activation curve with a large enough effect in the signal ratio in the repeat runs, not every such curve was filed as active; the % refers to the signal ratio; further: potency means the concentration at half of the fitted maximal effect). An outline of the steps: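 HepG2 ARE-bla cells; 16 h treatment at 37 C; FRET-based beta-lactamase fluorescence read after 2 h substrate incubation at room temperature.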

Records with an inconclusive call do not appear. Active and inactive are the calls of the source. Unless noted, the call rests on the fitted dose curve; in most records, active means well fitted curve in the direction sought with a large enough effect in the repeat runs; inconclusive means weak or mixed curves; inactive means no such curve, though single readings can be large; an effect the other way counts as inactive or inconclusive.

Sequence of Aryl hydrocarbon receptor (Homo sapiens) (P35869 whole entry, looked up): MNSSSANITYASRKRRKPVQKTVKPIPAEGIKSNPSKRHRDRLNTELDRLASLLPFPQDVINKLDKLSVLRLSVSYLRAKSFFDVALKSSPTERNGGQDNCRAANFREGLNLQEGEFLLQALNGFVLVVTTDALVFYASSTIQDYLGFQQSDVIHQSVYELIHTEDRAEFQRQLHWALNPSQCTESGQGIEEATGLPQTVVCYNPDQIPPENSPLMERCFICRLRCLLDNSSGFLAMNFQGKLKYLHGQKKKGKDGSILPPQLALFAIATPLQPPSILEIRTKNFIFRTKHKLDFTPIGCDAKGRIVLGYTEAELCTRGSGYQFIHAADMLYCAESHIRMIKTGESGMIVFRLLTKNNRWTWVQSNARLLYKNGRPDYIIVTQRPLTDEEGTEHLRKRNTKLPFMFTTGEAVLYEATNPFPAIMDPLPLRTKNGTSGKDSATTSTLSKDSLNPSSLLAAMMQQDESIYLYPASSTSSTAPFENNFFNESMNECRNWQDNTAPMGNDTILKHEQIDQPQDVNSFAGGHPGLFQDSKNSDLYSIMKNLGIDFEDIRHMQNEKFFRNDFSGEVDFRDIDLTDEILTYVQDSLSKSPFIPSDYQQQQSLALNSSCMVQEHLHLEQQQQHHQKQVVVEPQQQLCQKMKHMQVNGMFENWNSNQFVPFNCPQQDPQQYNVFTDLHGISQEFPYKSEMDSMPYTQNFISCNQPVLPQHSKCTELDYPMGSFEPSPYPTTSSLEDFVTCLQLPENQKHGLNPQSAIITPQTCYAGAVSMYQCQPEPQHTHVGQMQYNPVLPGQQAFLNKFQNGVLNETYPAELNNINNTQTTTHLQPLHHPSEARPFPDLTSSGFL
Sequence of Bile acid receptor (Homo sapiens) (Q96RI1 whole entry, looked up): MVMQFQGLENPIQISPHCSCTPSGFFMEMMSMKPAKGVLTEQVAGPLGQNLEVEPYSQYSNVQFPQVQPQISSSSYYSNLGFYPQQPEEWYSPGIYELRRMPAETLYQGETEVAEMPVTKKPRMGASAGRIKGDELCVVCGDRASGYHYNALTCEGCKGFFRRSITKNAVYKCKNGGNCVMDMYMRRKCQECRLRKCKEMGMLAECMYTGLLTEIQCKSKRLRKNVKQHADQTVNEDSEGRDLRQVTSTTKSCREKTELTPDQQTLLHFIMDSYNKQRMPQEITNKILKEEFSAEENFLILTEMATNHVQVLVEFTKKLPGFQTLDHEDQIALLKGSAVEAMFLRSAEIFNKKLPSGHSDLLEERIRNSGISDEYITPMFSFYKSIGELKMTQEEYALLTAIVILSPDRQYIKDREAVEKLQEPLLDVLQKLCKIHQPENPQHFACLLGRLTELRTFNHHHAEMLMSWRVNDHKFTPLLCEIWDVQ
Sequence of Peroxisome proliferator-activated receptor gamma (Homo sapiens) (P37231 whole entry, looked up): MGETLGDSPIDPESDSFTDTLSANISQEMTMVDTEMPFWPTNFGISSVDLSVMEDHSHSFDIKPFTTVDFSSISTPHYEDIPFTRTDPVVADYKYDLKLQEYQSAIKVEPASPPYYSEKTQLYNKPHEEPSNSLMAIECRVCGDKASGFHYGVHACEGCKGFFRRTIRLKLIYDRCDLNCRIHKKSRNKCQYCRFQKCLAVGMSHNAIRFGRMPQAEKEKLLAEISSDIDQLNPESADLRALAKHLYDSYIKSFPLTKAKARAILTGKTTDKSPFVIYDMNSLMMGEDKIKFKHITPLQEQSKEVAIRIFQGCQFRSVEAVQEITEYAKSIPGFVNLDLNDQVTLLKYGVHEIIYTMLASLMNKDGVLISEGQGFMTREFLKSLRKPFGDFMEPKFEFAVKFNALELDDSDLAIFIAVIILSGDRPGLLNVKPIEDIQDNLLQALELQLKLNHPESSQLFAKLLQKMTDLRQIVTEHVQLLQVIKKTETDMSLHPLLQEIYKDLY
Sequence of Peroxisome proliferator-activated receptor delta (Homo sapiens) (Q03181 whole entry, looked up): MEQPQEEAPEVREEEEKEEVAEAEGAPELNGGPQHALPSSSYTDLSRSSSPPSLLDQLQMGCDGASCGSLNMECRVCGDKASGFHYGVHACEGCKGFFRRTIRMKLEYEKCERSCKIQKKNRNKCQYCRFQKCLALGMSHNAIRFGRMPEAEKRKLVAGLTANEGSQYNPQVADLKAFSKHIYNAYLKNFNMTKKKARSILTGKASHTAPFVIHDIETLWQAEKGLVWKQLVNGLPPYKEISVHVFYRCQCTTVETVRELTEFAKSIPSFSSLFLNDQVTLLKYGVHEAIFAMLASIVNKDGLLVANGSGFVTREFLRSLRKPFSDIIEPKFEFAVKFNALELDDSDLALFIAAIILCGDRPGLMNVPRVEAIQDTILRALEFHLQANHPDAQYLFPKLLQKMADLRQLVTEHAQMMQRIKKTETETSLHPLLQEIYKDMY
Sequence of Vitamin D3 receptor (Homo sapiens) (P11473 whole entry, looked up): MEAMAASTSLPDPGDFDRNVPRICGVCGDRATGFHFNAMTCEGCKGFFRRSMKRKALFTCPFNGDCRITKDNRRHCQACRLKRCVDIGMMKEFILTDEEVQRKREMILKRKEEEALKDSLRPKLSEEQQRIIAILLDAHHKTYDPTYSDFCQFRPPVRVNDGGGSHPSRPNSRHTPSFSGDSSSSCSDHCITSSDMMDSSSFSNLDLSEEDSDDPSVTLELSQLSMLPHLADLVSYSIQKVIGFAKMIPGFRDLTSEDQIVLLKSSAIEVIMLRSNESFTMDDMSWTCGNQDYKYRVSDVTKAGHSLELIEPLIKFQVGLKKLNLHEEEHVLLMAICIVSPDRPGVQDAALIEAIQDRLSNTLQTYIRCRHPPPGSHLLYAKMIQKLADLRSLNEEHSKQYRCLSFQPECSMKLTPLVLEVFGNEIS

Turning to `CCOP(=O)(OCC)O/C(=C/Cl)c1ccc(Cl)cc1Cl`, the Potency entry in assay [1], in assay [2], in assay [3], in assay [4], in assay [5] and in assay [6] was “inactive” throughout. For the same compound, the Potency result in [8], in assay [10], in assay [11], in [12] and in [13] was “inactive” throughout. Further, the outcome in [7], in assay [9], in [14] and in assay [15] was inactive.
Take `O=S1(=O)OC(c2cc(Br)c(O)c(Br)c2)(c2cc(Br)c(O)c(Br)c2)c2ccccc21`: the Potency in assay [1] is 25 µM (active); in assay [16] it was 28.1 µM (active). Further, the Potency entry in assay [2], in assay [17], in [11] and in assay [18] was “inactive” throughout. For the same compound, the compound was classed as inactive in assay [7], in [9], in assay [19] and in [14].
As to `O=C(NC(=O)c1c(F)cccc1F)Nc1cc(Cl)c(Oc2ncc(C(F)(F)F)cc2Cl)c(Cl)c1`, the Potency result in assay [1], in [2], in assay [16], in assay [4], in assay [6] and in [10] was “inactive” throughout. The Potency entry in [11] is “inactive”. For the same compound, the Potency in assay [12] is 37.3 µM (active).
Regarding `O=C1CN=C(c2ccccc2)c2cc(Cl)ccc2N1CC1CC1`, the Potency result in [1], in [2], in assay [16], in assay [4], in assay [5] and in [6] was “inactive” in each case. In addition, the Potency result in assay [8], in assay [10] and in assay [13] was “inactive” each time. For the same compound, the call in assay [14] and in assay [15] was inactive.
As for `O=C(O)C1(c2ccc3c(c2)OC[C@H](Cc2ccc(-c4ccccc4)cc2)[C@H]3O)CCCC1`, the Potency entry in assay [1], in assay [2], in assay [16] and in assay [18] was “inactive” throughout. Further, the values for the Potency in assay [4], in assay [8] and in [10] were 43.6 µM (active), 49 µM (active) and 43.6 µM (active), respectively.
Turning to `CN1[C@@H]2CC[C@H]1CC(OC(=O)c1cc(Cl)cc(Cl)c1)C2` (stereo not given in full), the Potency entry in [1], in [2], in assay [3], in assay [17], in assay [6] and in assay [8] was “inactive” throughout. The Potency entry in assay [11] is “inactive”. The outcome in assay [7] and in assay [9] was inactive.
As for `CCOP(=S)(OCC)SCn1nnc2ccccc2c1=O`, the Potency in assay [1] was 54.5 µM (active); in assay [4], 43.6 µM (active); in [20], 3.06 µM (active); in [10] it was 54.9 µM (active); in assay [12], 43.6 µM (active). Further, the Potency result in assay [2], in assay [3] and in [6] was “inactive” in each case.
Take `CCCCCC[N+](=O)[O-]`: the Potency entry in assay [1], in assay [2], in assay [16], in [5], in [6] and in assay [8] was “inactive” in each case. The Potency result in assay [10], in assay [18], in assay [12] and in assay [13] was “inactive” in each case. For the same compound, the compound was classed as inactive in assay [7], in assay [19] and in assay [14].
Turning to `Clc1ccc(C(OCCN2CCCCC2)c2ccccc2)cc1` (stereo not given), the Potency result in assay [1], in assay [2], in assay [3], in assay [17], in assay [4] and in [13] was “inactive” throughout. Further, the compound was called inactive in [7], in [14] and in assay [15].
With `CCCCCCCCCC(=O)O[C@H]1CC[C@H]2[C@@H]3CCC4=CC(=O)CC[C@@H]4[C@H]3CC[C@]12C`, the Potency entry in [1], in assay [2], in [3], in assay [17], in assay [4] and in assay [5] was “inactive” in each case. Also, the Potency entry in [8], in [10], in assay [11], in assay [18] and in assay [13] was “inactive” in each case. In addition, the result in assay [7], in assay [9], in assay [19] and in assay [15] was inactive.
With `Nc1ccc(N=Nc2ccc(-c3ccc(N=Nc4c(S(=O)(=O)O)cc5cc(S(=O)(=O)O)c(N=Nc6ccccc6)c(O)c5c4N)cc3)cc2)c(N)c1`, the figures for the Potency in assay [1], in assay [2] and in [16] were 31.3 µM (active), 5.56 µM (active) and 39.4 µM (active), respectively. Also, the Potency result in [4], in assay [20], in assay [5], in [6] and in assay [8] was “inactive” throughout. Besides, the compound was classed as inactive in [9] and in [15].
With `CCCCCCCCCCOC(=O)c1ccccc1C(=O)OCCCCCCCCCC`, the Potency result in [1], in assay [2], in assay [16], in [4], in [20] and in assay [5] was “inactive” throughout. The Potency entry in assay [6], in assay [8], in assay [10], in assay [11], in assay [18] and in assay [13] was “inactive” throughout. The result in assay [7], in assay [9] and in assay [19] was inactive.
As for `Clc1cc(Cl)c(Cl)c(Cl)c1`, the Potency entry in [1], in assay [2], in [3], in assay [17], in [4] and in assay [5] was “inactive” throughout. Besides, the Potency entry in assay [6], in assay [8], in assay [11] and in assay [13] was “inactive” in each case. The call in [7], in assay [9] and in assay [14] was inactive.
In the case of `CCc1ccc(C(=O)NN(C(=O)c2cc(C)cc(C)c2)C(C)(C)C)cc1`, the Potency is 6.86 µM (active) in assay [1], 61.1 µM (active) in [20] and 54.9 µM (active) in assay [18]. The Potency entry in assay [2], in assay [3], in assay [17], in assay [4], in [5] and in [6] was “inactive” throughout. Further, the Potency result in assay [8], in assay [10], in assay [11] and in assay [13] was “inactive” in each case. Moreover, the compound was classed as inactive in assay [7], in assay [9], in assay [14] and in assay [15].
